# RTF Ca sens act: cardiac RTF calcium sensitization. P19429+P45379. IANBD-labeled TnC RTF fluorescence at EC20 calcium; 0% EC20 calcium, 100% full calcium. activation, % at 7.2 µM. actives 0.24% (n = 340,000);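 active = activation above the mean over all tested compounds plus 3 SD, cut at about 30% in these data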;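 also: rise in fluorescence read as greater calcium sensitivity of cardiac thin filaments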
# Keap1-Nrf2 PPI: inhibitors of human Keap1-Nrf2 protein-protein interaction; Q14145; Keap1 Kelch-Nrf2 peptide fluorescence polarization, 1536-well; inhibition, % at 9.4 µM; actives 0.15% (n = 340,000); in the data active = inhibition above about 12%;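 also: human Keap1 Kelch domain with fluorescein labeled Nrf2 9mer peptide probe; 0% = neutral control wells and 100% = peptide positive control; higher means more block of Keap1 binding to Nrf2 peptide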
# Target sequence (Q14145 whole entry, looked up, the tested form may be a part): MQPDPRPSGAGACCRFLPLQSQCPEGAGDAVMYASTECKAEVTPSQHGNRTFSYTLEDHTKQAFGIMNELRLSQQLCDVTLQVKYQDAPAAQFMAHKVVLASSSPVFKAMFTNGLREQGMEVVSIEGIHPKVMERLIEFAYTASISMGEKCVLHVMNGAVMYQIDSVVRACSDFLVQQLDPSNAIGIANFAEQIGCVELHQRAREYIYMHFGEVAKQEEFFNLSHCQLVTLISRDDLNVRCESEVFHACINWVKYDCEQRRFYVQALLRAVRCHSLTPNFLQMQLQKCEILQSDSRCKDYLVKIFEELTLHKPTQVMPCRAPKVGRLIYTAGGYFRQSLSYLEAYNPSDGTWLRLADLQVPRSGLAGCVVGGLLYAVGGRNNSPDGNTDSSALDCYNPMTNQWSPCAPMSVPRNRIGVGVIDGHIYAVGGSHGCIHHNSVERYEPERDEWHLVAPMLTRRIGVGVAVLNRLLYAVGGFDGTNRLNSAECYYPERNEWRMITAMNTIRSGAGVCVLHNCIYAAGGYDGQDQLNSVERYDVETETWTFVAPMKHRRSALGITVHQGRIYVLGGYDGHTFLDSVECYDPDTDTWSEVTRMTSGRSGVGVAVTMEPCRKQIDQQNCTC
# RTF Ca sens inh: cardiac RTF calcium desensitization. IANBD-labeled cardiac RTF, Ca2+ fluorescence. inhibition, % at 7.15 µM. actives 0.12% (n = 340,000);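 active = inhibition above the mean inhibition of all tested compounds plus 3 SD, cut at about 17% in these data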;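 also: assay run at fixed EC70 calcium of 1.6 mM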
# LANA-H2B inh: blocks KSHV LANA binding to histone H2A/H2B; Q9QR71; cell-free LANA-H2A/H2B peptide, fluorescence polarization; inhibition, % (test concentration not listed); actives 0.6% (n = 320,000); AID 2629; in the data active = inhibition mostly above about 10%, no sharp cut-off; inactive = mostly below about 6.7%
# LANA DNA inh: inhibitors of KSHV LANA C-terminal domain DNA binding; MBP-C-LANA/FAM-LBS DNA binding, fluorescence polarization; inhibition, % at 9 µM; actives 0.078% (n = 340,000);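 active = highest replicate inhibition at or above 60% at 9 µM, even if other replicates fall short; inactive = all replicates below 60% inhibition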;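 also: 0% = neutral control wells and 100% = 4 µM acridine orange control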
# Keap1 TSA: binders of human Keap1 Kelch domain. actives 8% (n = 400). max delta Tm, degrees C. Keap1 Kelch thermal shift, delta Tm; stronger effect = higher value. shares compounds with Keap1-Nrf2 PPI; in the data active = max delta Tm above about 0.48 degrees C
# Dye-only ctr: shifts Sypro Orange melt without protein, a false positive. shares compounds with Keap1-Nrf2 PPI. delta Tm, degrees C (concentration not given with the values). AID 651858. Sypro Orange dye-only thermal melt, no protein, delta Tm; top dose 26 µM. 140 tested, under 10 active;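 active = at highest dose tested, delta Tm positive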
# * = called active by the depositor; i = inactive; . = no result given; ! = a repeat was not active. Sampled rows, rich in hits. Any-hit rate of the full collection: about 0.99%.
SMILES,RTF Ca sens act,Keap1-Nrf2 PPI,RTF Ca sens inh,LANA-H2B inh,LANA DNA inh,Keap1 TSA,others
COc1ccc(C2N3CC4(C)CN2CC(C)(C3)C4O)cc1 (stereo unspecified),4,20*,4,3,2,-0.16,
COc1cc2c3nnc(-c4ccc(F)cc4)c-3cn(Cc3ccccc3)c2cc1OC,7,16*,-9,9,2,-0.16,Dye-only ctr=-26
COc1ccc(NC(=O)CSc2nnnn2-c2ccccc2OC)c(OC)c1,1,2,-10,-2,-1,.,
Cc1nc(Cl)c2c(n1)NC1=C(O2)C(=O)CCC1,47*,28*,-75,16,51,-0.12,Dye-only ctr=-23
Cc1cc(C)nc(SCc2c(F)cccc2Cl)n1,-4,0,-5,2,6,.,
OC(Cc1ccncc1)(c1ccccc1)c1ccccc1,-1,28*,-7,0,-1,-0.11,
Cc1ccc(-n2nnnc2SCC(=O)c2c(N)n(C3CC3)c(=O)[nH]c2=O)cc1,9,42*,-9,17*,22,-0.08,
CCOC(=O)c1c(=O)n(O)c2ccc(OC)cc2[n+]1[O-],26,19*,-17,82*,26,0.01,
CC(=O)C1C(c2ccc(F)cc2)c2c(noc2C)CC1(C)O (stereo unspecified),.,50*,.,-3,26,-0.15,
CCOc1ccc(C(=O)COC(=O)c2nn(CC)c(=O)c3ccccc23)cc1,-1,21*,-1,13*,11,-0.09,
CCOCCCn1c(=NC(=O)c2cccs2)c(C#N)cc2c(=O)n3cccc(C)c3nc21,22,13*,-16,28*,14,0.24,
O=C(NC1(C(F)(F)F)N=C(c2ccccc2)NC1=O)c1ccc(Cl)cc1Cl (stereo unspecified),-6,1,-6,3,1,.,
O=C1c2cccc3c(N4CCCCC4)ccc(c23)C(=O)N1c1cccc(O)c1,59*,27*,-120,9,53,-0.08,Dye-only ctr=-27
O=c1c(-c2cc3ccccc3o2)[n+]([O-])c2ccccc2n1OCc1ccccn1,2,36*,-6,4,15,-0.07,Dye-only ctr=-32
COc1ccc(C(=O)C2CCCN(Cc3cn[nH]c3-c3ccccc3)C2)cc1OC (stereo unspecified),6,3,-6,5,-2,.,
Oc1[nH]c2ccccc2c1N=Nc1ccccc1F,282*,21*,-281,-65,41,-0.1,
CC1Cc2cc(/C=C3/SC(N4CCC(C(N)=O)CC4)=NC3=O)ccc2O1 (stereo unspecified),.,21*,.,8,11,-0.12,
O=C(NC1CCCCC1)C(c1ccncc1)N(Cc1ccc2c(c1)OCO2)C(=O)c1cnsn1 (stereo unspecified),1,-4,-2,-2,-1,.,
CCOC(=O)C1=C(CSc2nc3c(cc2C#N)CN(C)CC3)OC(N)=C(C#N)C1c1ccncc1 (stereo unspecified),11,17*,-38,12,35,0.08,
O=C(O)c1cc(N2C(=O)C=CC2=O)cc(N2C(=O)C=CC2=O)c1,3,33*,13,.,98*,0.27,Dye-only ctr=-27
COc1ccc(NC(=O)c2cc3c([nH]c4ccccc43)c(C)n2)cc1,-5,2,9,-2,-1,.,
Oc1ccc2nnc3c(Br)cnn3c2c1,84*,37*,-116,19*,67*,-0.17,
COc1ccc(-c2sc3ccccc3c2-c2ccc(O)cc2)cc1,5,-1,-5,-1,-1,.,
O=C(OCCN1C(=O)c2cccc3c(N4CCOCC4)ccc(c23)C1=O)c1ccc(Cl)cc1Cl,192*,43*,-268,30*,63*,-0.15,Dye-only ctr=-4.9
CCNC(=O)CC1C(=O)N(c2ccc(F)cc2)C(=S)N1CCc1ccncc1 (stereo unspecified),-1,-1,-1,2,2,.,
SMILES,RTF Ca sens act,Keap1-Nrf2 PPI,RTF Ca sens inh,LANA-H2B inh,LANA DNA inh,Keap1 TSA,others
COc1ccccc1N(C)S(=O)(=O)c1ccc(C(=O)NCc2ccccc2CN2CCCC2)cc1,3,47*,-10,.,30,-0.19,
Cc1cn([C@H](C(=O)NCCCCCCCCCCC(=O)N2CCNCC2)[C@@H](C)O)nn1,1,-4,5,-1,1,.,
Cc1oc2c(cc(NS(=O)(=O)c3ccc4c5c(cccc35)C(=O)N4)c3ccccc32)c1C(=O)OC(C)C,9,0,-6,-2,0,.,
CCOc1ccc(S(=O)(=O)Nc2cccc(C(=O)NCCCn3ccnc3)c2)cc1,-2,27*,-12,-8,12,0.01,
COc1cccc(C2=CC(c3ccc(C)cc3)n3ncnc3N2)c1 (stereo unspecified),.,.,.,5,.,.,
CN1CCC2(CC1)C1CN(C)CC=C1C(C#N)=C(N)C2(C#N)C#N (stereo unspecified),37*,14*!,-44,12,40,-0.14,
C=CCn1c(=O)/c(=C/c2ccsc2)s/c1=C(\C#N)C(=O)NCCN1CCOCC1,2,13*,-5,.,-3,-0.15,
CN(C)CCNc1ccc2ncn3c4ccc(O)cc4c(=O)c1c23,170*,38*,-185,.,114*,-0.13,
Cn1nc(C(=O)NNC(=O)Cc2ccc(S(=O)(=O)N3CCOCC3)s2)c2ccccc2c1=O,3,32*,-14,.,20,-0.18,Dye-only ctr=-28
C=CCN1C(=Nc2ccccc2)SC/C1=C\C(=O)OC,1,-4,7,-6,-3,.,
O=S(=O)(Nc1ncccn1)c1ccc(NC(=S)NCc2cccnc2)cc1,2,17*,10,-3,1,-0.18,
COc1ccc(S(=O)(=O)Cc2ccc(C(=O)NC(C)C)o2)cc1,0,-3,-8,5,0,.,
CCCCc1c(C)[nH]c(=S)[nH]c1=O,-5,-5,-5,2,-2,.,
COc1ccc(C2N3CC4(C)CN2CC(C)(C3)C4O)cc1OC (stereo unspecified),4,-1,1,3,0,.,
O=C(CN1C(=O)CSc2ccc(S(=O)(=O)N3CCCCCC3)cc21)NCCc1ccccc1,7,-3,-9,.,0,.,
COc1ccccc1CNC(=O)c1ccc(S(=O)(=O)N(C)c2ccccc2)cc1,-5,-2,-1,.,0,.,
COC(=O)c1cccc(NC(=O)NC(=O)c2ccc(Cl)cc2)c1,.,44*,.,4,27,-0.01,
OCCOCCN1CCN(C2=Nc3ccccc3Sc3ccccc32)CC1,i,i,i,2,0,.,
CSc1ccccc1OCc1cc(C(=O)NC2CCc3ccccc32)no1 (stereo unspecified),-2,-9,1,-10,1,.,
CCN1CC=C2C(C1)C(c1ccc(Cl)s1)C(C#N)=C(N)C2(C#N)C#N (stereo unspecified),30*,21*,-27,6,36,-0.04,
CCc1ccc(N2C(=O)CN(Cc3ccccc3)C2=S)cc1,5,5,1,0,-2,.,
C=CCOc1nc2sc(C)c(C)c2c(=O)n1-c1ccccc1,-3,2,-9,7,-3,.,

# Assay outcomes (PubChem)
